Assay outcomes: PubChem, National Center for Advancing Translational Sciences (NCATS)
NPSR antag = qHTS Assay for Antagonists of the Neuropeptide S Receptor: cAMP Signal Transduction; CHO-NPSR cells, cAMP TR-FRET, antagonist mode; Potency, µM (highest dose often 38.3 µM), for inactives: at the highest dose activity change, negative = inhibition, hits mostly inhibitors; 220,000 tested, 1% active; AID 1461, 2008; also: nearly all actives have a fitted effect of over 50% in size
Target sequence (Q6W5P4 whole entry, looked up): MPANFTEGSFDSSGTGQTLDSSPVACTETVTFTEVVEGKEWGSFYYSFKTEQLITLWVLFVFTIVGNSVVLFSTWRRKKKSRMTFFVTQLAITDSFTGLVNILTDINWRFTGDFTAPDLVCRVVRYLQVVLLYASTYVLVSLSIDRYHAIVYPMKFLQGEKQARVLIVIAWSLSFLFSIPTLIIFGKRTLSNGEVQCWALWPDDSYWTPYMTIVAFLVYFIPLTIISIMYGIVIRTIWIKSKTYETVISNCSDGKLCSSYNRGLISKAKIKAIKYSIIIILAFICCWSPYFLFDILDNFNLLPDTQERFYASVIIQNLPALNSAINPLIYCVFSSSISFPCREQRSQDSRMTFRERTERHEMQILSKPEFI
Tau fibril FP = qHTS for Inhibitors of Tau Fibril Formation, Fluorescence Polarization; Microtubule-associated protein tau (Homo sapiens), P10636; K18 P301L tau heparin fibrillization, Alexa594 FP, 6 h; Potency, µM (series often up to 57.7 µM), without a hit: at the top dose activity, negative = inhibition, most hits filed as inhibitors; 280,000 tested, 0.39% active; AID 1468, 2008; also: nearly all actives have a fitted effect of over 55% in size
Target sequence (P10636 561-689 P618L limits assumed): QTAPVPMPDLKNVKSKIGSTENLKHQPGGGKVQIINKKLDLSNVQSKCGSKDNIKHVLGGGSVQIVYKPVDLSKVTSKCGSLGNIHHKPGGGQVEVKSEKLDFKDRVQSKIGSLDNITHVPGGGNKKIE
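K18 P301L tau (15 uM unlabeled/0.24 uM Alexa 594-labeled, final) + compound + heparin 20 uM final; 100 mM NaOAc pH 7; 6 hr 37 C; ThT 30 uM final added, 1 hr RT; FP ex 555/em 632 nm.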
Tau fluor cs = Counterscreen qHTS for Inhibitors of Tau Fibril Formation, Fluorescence Polarization. tau K18 P301L Alexa594 fluorescence, heparin fibrillization. Potency, µM (titrated, usually from 57.7 µM), for the others: at the highest dose activity change, negative = decrease. 280,000 tested, 0.93% active; also: nearly all actives have a fitted effect of over 55% in size
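Human tau K18 P301L (15 uM unlabeled, 0.24 uM Alexa 594-labeled) in 100 mM sodium acetate pH 7 with 20 uM heparin, 6 hr at 37 C. ThT 30 uM added, 1 hr ambient; Alexa 594 FP and total fluorescence read at 555/632 nm.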
Luc counter = Counterscreen for Luciferase (Kinase-Glo TM) Inhibition; Luciferin 4-monooxygenase (Photuris pensylvanica), Q27757; Kinase-Glo luciferase, ATP luminescence, 8 min; Potency, µM (series often up to 38.3 µM), for the others: top-dose activity change, negative = inhibition, actives largely listed as inhibitors; 200,000 tested, 0.28% active; AID 1379, 2008; also: nearly all actives have a fitted effect of over 60% in size
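Light output from Kinase-Glo luciferase with luciferin and 10 uM ATP in 50 mM imidazole pH 7.2, KCl, MgCl2, Tween 20, BSA; compound pin-delivered, 8-min ambient incubation, then luminescence read.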
Tau fibril ThT = qHTS for Inhibitors of Tau Fibril Formation, Thioflavin T Binding. Microtubule-associated protein tau (Homo sapiens), P10636. recombinant tau K18 P301L, heparin-induced fibrillization, ThT fluorescence. Potency, µM (titrated, usually from 57.4 µM), without a hit: top-dose activity, negative = inhibition, usual class: inhibitors. 270,000 tested, 2.1% active. AID 1460, 2008; also: nearly all actives have a fitted effect of over 55% in size
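Fibril formation assay: tau K18 P301L at 15 uM with trace Alexa 594 label, heparin inducer 20 uM, pH 7 sodium acetate buffer, 37 C for 6 hr; endpoint ThT signal.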
Starred values were filed as active, the others as inactive; ? = inconclusive; · = not tested or not shown; [ ] = dose if it differs, or a comment. In the library only some 3.3% were active in any assay of this set; here they are far more common. Calls follow the shape of the dose curve; as a rule, active = well fitted curve in the direction sought with a large enough effect; inconclusive = small, poorly fitted or top-dose-only effect, or another doubt; inactive = no such curve, though single readings can be large; an effect the other way counts as inactive or inconclusive. % is scaled to controls: 0 for no effect and ±100 for the full control effect; potency is read from the fitted curve at half-maximal effect.

SMILES	NPSR antag	Tau fibril FP	Tau fluor cs	Luc counter	Tau fibril ThT
Cc1ccc(NC(=O)c2oc3ccc(S(=O)(=O)N(C)C4CCCCC4)cc3c2C)c(C)c1	·	0%	-8%	·	-8%
CCOC(=O)c1c(S(=O)(=O)NCC(=O)NCc2cccc(C)c2)c(C)n(C)c1C	·	0%	-14%	·	-7%
COc1ccc(NC(=O)CSc2nc(-c3ccc(OC)cc3)[nH]c2-c2ccc(OC)cc2)cc1	·	7%	8.9µM*[quencher]	·	-11%
Cc1ccc(C)c(C(=O)COc2ccc(C)nc2[N+](=O)[O-])c1	-7%[46.1 µM]	?	?	0%	16µM*
O=C(NCCSc1c(-c2ccc(Br)cc2)[nH]c2ccccc12)c1ccc(S(=O)(=O)N2CCOCC2)cc1	·	-14%	4.5µM*[quencher]	·	-4%
CCN1C(C(=O)c2ccccc2)=C(OC(=O)c2ccccc2OC)c2ccccc2S1(=O)=O	·	-14%	-15%	·	?
Cc1ccc(C)c2nc3sc(C(=O)N4CCOCC4)c(N)c3cc12	2%	-8%[2.34 µM]	-6%[2.34 µM]	-5%	-4%
O=C(/C=C/c1c(Cl)cccc1Cl)n1cccn1	-17%[46.1 µM]	?	-13%	0%	10µM*
O=C1c2cccnc2-c2ncccc21	-4%[46.1 µM]	-4%	3%	-4%	1%
Cc1cc(N2CCCCC2)nc2ccc(NC(=O)c3cccc(F)c3)cc12	·	10%	13µM*[quencher]	·	?
CCOc1ccc(NC(=O)Cn2sc3nc(C)cc(C)c3c2=O)cc1	-29%	20µM*	-25%	·	13µM*
CC(C)NC(=O)Cn1nc(N2CCN(c3ccccc3)CC2)ccc1=O	·	3%	-9%	·	-8%
O=C(NC1=NCCS1)C1COc2ccccc2O1 (stereo unspecified)	-2%[46.1 µM]	4%	1%	7.9µM*	-11%
COc1cccc2sc(Nc3nnc(-c4ccc(F)cc4)o3)nc12	-19%[46.1 µM]	2%	-22%	-2%	?
CS(=O)(=O)NCCNc1ccc(C(F)(F)F)cc1[N+](=O)[O-]	15%	-3%	-2%	0%	-18%
N#Cc1cc2ccccc2nc1SCc1ccccn1	-28%[46.1 µM]	-7%	-28%	7%	16µM*
CCCCOC(=O)c1cccc(NC(=O)/C=C/c2ccccc2Cl)c1	·	10µM*	?	·	7%
O=C(N/N=C1\C/C(=N\NC(=O)c2ccncc2)c2ccccc21)c1ccncc1	-8%	?	?	?	10µM*
Cc1[nH]c2ccccc2c1/C=N/NC(=O)c1cc(C(C)(C)C)[nH]n1	-11%	?	?	·	·
Cc1ccccc1NC(=O)CSc1nc(=O)n(CCN2CCOCC2)c2c1CCC2	·	-5%	-10%	·	-6%
CCN1C(=O)/C(=C\c2cccs2)C(C(=O)OC)=C1C	-5%[46.1 µM]	-5%	-17%	-3%	?
COc1cccc(N2CC(NC(=O)Cc3cccs3)CC2=O)c1 (stereo unspecified)	·	-2%	-2%	·	-5%
NC(=S)Cc1nc(-c2ccccc2)cs1	21%	?	?	-5%	20µM*
Cc1nc(Nc2ccc(Cl)cc2Cl)sc1C(=O)Nc1ccccc1	-18%	-16%	?	2%	?
CCC(=O)Nc1ccc(Nc2nc(C)c([N+](=O)[O-])c(Nc3ccc(NC(=O)CC)cc3)n2)cc1	24%	?	-28%	0%	28µM*
SMILES	NPSR antag	Tau fibril FP	Tau fluor cs	Luc counter	Tau fibril ThT
CCN1CCN(C(=O)c2nn(-c3ccccc3)c(=O)c3ccccc23)CC1	-2%[46.1 µM]	-1%	-6%	-3%	-3%
Cc1ccc(C2=NN=C(NC(=O)CSc3nc(C)cc(C)n3)SC2)cc1	-22%[46.1 µM]	?	-18%	-2%	13µM*
N=c1c2c(-c3ccccc3)c(-c3ccccc3)n(Cc3ccco3)c2ncn1Cc1ccco1	10µM*	-2%	-5%	-5%	?
CC(=O)Nc1ccc(C2=NNC(=Nc3cccc(S(=O)(=O)N(C)C)c3)SC2)cc1	-13%	?	14µM*[quencher]	2%	7.9µM*
CCC(=O)NC(c1ccccc1OC)c1ccc2cccnc2c1O (stereo unspecified)	-7%[46.1 µM]	11%	2%	1%	2%
COc1ccc2nc(NC3=NCCC3)sc2c1	-6%[46.1 µM]	4%	-2%	-5%	-12%
CCOC(=O)CSc1[nH]c2cc(OC)ccc2c1[N+](=O)[O-]	25%	0%	-1%	-1%	0%
c1ccc(CNc2nc3ccccc3[nH]2)cc1	-6%[46.1 µM]	4%	-5%	8%	-10%
Cc1ccc(NC(=S)N/N=C/c2ccc([N+](=O)[O-])s2)cc1	-37%	?	16µM*[quencher]	13%	5µM*
COC1=C/C(=C/c2c(O)c(C#N)c3ccccn23)C=CC1=O	1%	-11%	-21%	·	14µM*
Cc1ccc(S(=O)(=O)/N=C2/C=C(Sc3ncn[nH]3)C(=O)c3ccccc32)c(C)c1	-33%	28µM*	?	-4%	10µM*
Cc1ccc(C(=O)[C@@H]2[C@H]3C4COC(O4)C(=O)[C@@H]3[C@H]3C=Cc4ccccc4N32)cc1 (stereo partly specified)	·	?	?	-1%	22µM*
O=C(NCCSc1ccccc1)c1ccc(CN2CCOCC2)cc1	-2%	4%	-1%	·	·
CC(/C=N/Nc1ccc2nncn2n1)=C\c1ccccc1	-18%	9%	-12%	·	·
CCN1C(=O)/C(=C\c2ccco2)C(C(=O)OC)=C1C	-1%[46.1 µM]	-4%	-6%	0%	?
